RE007 growth inh: less growth of the S. pombe RE007 Vpr strain. hit rate 0.21% among 360,000. Potency, µM (series often up to 92.2 µM), for inactives: at the highest dose activity change, negative = less growth, actives largely listed as inhibitors. AID 651644. S. pombe RE007 Vpr strain, BacTiter-Glo ATP luminescence, 24 h; active = well fitted falling curve with a large enough effect; inconclusive = small, poorly fitted or top-dose-only effect; inactive = no such curve, though single readings can be large or run the other way; also: potency is read from the fitted curve at half-maximal effect; % is scaled to controls: 0 for no effect and ±100 for the full control effect; nearly all actives have a fitted effect of over 50% in size
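Fission yeast strain RE007, carrying one chromosomally integrated HIV-1 vpr copy, was seeded at OD 0.01 in PMG+AL medium with 23 nL pinned compound. After 24 h at 30 °C and 99% humidity, viability was read by BacTiter-Glo luminescence.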
TbPYK inhibitor: T. brucei pyruvate kinase inhibition | Q57TT1 | TbPYK enzyme, Kinase-Glo Plus ATP luminescence, 45 min | Potency, µM (top dose mostly 76.8 µM), without a hit: at the top dose activity, negative = inhibition, most hits filed as inhibitors | hit rate 0.12% among 410,000 | AID 624173; also: potency is read from the fitted curve at half-maximal effect; % is scaled to controls: 0 for no effect and ±100 for the full control effect; nearly all actives have a fitted effect of over 50% in size
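Luminescence from Kinase-Glo Plus, added after a 45-minute room-temperature reaction, served as the end-point read-out. The enzyme and substrate were preincubated with compound before ADP (130 uM final) initiated turnover. Concentration-effect curves came from normalized qHTS data.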
Cycloheximide cs: counter-screen hit for Shiga toxin inhibitors, cycloheximide; AID 2314; hit rate 12% among 300,000; cell reporter, cycloheximide protein synthesis inhibition counterscreen; max response, %; in the data active = max response mostly above about 13%, no sharp cut-off; inactive = mostly below about 14%; also: read at 38.3 µM for the half of the compounds with a filed dose; 0% is about no effect
LmPK inh: LmPK (Leishmania mexicana) enzyme inhibition; purified LmPK, Kinase-Glo ATP luminescence, 1 h; Potency, µM (doses to about 57.5 µM), without a hit: top-dose activity change, negative = inhibition, hits mostly inhibitors; AID 1721; Q27686; hit rate 0.37% among 290,000; also: potency is read from the fitted curve at half-maximal effect; % is scaled to controls: 0 for no effect and ±100 for the full control effect
Target sequence (Q27686 whole entry, looked up): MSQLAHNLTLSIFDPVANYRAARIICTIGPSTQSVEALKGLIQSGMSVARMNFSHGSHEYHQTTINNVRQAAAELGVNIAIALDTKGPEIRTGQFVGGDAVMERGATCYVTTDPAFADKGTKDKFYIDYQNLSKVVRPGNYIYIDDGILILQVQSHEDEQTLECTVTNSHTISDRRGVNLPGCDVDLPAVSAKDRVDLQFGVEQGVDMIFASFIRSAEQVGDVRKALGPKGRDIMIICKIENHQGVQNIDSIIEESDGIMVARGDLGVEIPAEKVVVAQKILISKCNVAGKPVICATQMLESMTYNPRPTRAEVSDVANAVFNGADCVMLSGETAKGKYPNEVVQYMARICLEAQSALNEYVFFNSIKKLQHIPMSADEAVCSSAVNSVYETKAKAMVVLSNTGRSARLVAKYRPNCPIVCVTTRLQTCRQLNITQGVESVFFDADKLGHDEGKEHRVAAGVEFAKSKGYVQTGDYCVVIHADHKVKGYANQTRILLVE
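Pyruvate kinase activity monitored as ATP production (luciferase luminescence). Conditions: 0.1 nM enzyme, 0.5 mM PEP, 0.1 mM ADP, 1 h, RT; normalized against uninhibited and no-enzyme wells.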
Shiga toxin inh: inhibitors of Shiga toxin in Vero cells; hit rate 9.2% among 290,000; Vero cells, Shiga toxin protein synthesis inhibition reporter; AID 2315; inhibition, % at 38.7 µM; in the data active = inhibition mostly above about 28%, no sharp cut-off; inactive = mostly below about 43%; also: 0% is about no effect
FBPA Giardia inh: blocks Giardia fructose-bisphosphate aldolase activity | A8B2U2 | purified Giardia FBPA | Potency, µM (series often up to 59.6 µM), without a hit: top-dose activity, negative = inhibition, hits mostly inhibitors | hit rate 0.71% among 290,000; also: potency is read from the fitted curve at half-maximal effect; % is scaled to controls: 0 for no effect and ±100 for the full control effect; nearly all actives have a fitted effect of over 55% in size
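Giardia FBPA (40 nM reagent) was preincubated 10 min at RT with compound (up to 57.5 uM final), then substrate plus GAPDH/TPI/NAD/arsenate coupling system with diaphorase/resazurin was added; resorufin fluorescence (525/598 nm) was read after 20 min.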
An asterisk follows results filed as active; [ ] = remark or other dose. This excerpt belongs to a sample that is enriched for hits. Unless noted, calls follow the shape of the dose curve; as a rule, active = well fitted curve in the direction sought with a large enough effect; inconclusive = small, poorly fitted or top-dose-only effect, or another doubt; inactive = no such curve, though single readings can be large; an effect the other way counts as inactive or inconclusive.

How did CC1=NN(c2ccccc2)C(=O)C1C(=O)c1ccccc1 (stereo not given) do in these assays?
RE007 growth inh: -14%; TbPYK inhibitor: -3%; Cycloheximide cs: 7; LmPK inh: 3%; Shiga toxin inh: 10; FBPA Giardia inh: 6%

Results for Clc1ccc(-c2nnc(SCc3ccon3)o2)c(Cl)c1 ?
RE007 growth inh: inconclusive; TbPYK inhibitor: -3%; Cycloheximide cs: 37*; LmPK inh: inconclusive; Shiga toxin inh: 61*; FBPA Giardia inh: 9%

What do the screens show for `Cc1nn(C(=O)c2ccc(Cl)cc2)c(C)c1S(=O)(=O)N1CCCCCC1`?
TbPYK inhibitor: 1%

Results for O=C(N/N=C/c1ccccc1)c1cccc2ccccc12 ?
RE007 growth inh: 10%; TbPYK inhibitor: -8%

Results for Cc1ccc(C(=O)Nc2cccc(C(=O)N3CCN(C)CC3)c2)cc1 ?
RE007 growth inh: 4%; TbPYK inhibitor: 0%; Cycloheximide cs: 30*; LmPK inh: -7%; Shiga toxin inh: 71*; FBPA Giardia inh: 1%

How did CCCN1CCN(CCCNC(=O)c2ccc3nc(N4CCCCC4)sc3c2)CC1 do in these assays?
RE007 growth inh: -1%; TbPYK inhibitor: -1%; Cycloheximide cs: 13*; LmPK inh: -1%; Shiga toxin inh: 19; FBPA Giardia inh: -11%

Results for O=C(N/N=C/c1ccsc1)c1ccccn1 ?
RE007 growth inh: 2%; TbPYK inhibitor: -8%; Cycloheximide cs: 28*; LmPK inh: -22%; Shiga toxin inh: 70*; FBPA Giardia inh: -23%

What do the screens show for `Cc1ccc2c(c1)/C(=N/O)CCS2`?
RE007 growth inh: -3%; TbPYK inhibitor: -20%; Cycloheximide cs: -3; LmPK inh: 9%; Shiga toxin inh: -3; FBPA Giardia inh: -6%

How did COc1ccccc1N1C(=O)S/C(=C\c2cc(C)n(C)c2C)C1=O do in these assays?
RE007 growth inh: -3%; TbPYK inhibitor: -10%; Cycloheximide cs: 29*; LmPK inh: 2%; Shiga toxin inh: 56*; FBPA Giardia inh: -13%

How did O=C(NCc1cccs1)c1ccc(N2CCCC2=O)cc1 do in these assays?
RE007 growth inh: 19%; TbPYK inhibitor: -3%; Cycloheximide cs: 36*; LmPK inh: -1%; Shiga toxin inh: 53*; FBPA Giardia inh: 7%

How did COCCNC(=S)N1CCC(c2nc(-c3ccc(N(C)C)cc3)no2)CC1 do in these assays?
RE007 growth inh: 11%; TbPYK inhibitor: -14%; Cycloheximide cs: 24*; LmPK inh: 4%; Shiga toxin inh: 49; FBPA Giardia inh: -8%

How did COc1ccc(-c2cc3c(=O)n(CC(=O)NCCCc4ccccc4)ncn3n2)cc1 do in these assays?
RE007 growth inh: -9%; TbPYK inhibitor: 5%; Cycloheximide cs: 16*; LmPK inh: -5%; Shiga toxin inh: 26*; FBPA Giardia inh: 2%

What do the screens show for `Cn1c(C(=O)N2CCCC(C(=O)O)C2)cc2sccc21` (stereo not given)?
RE007 growth inh: 0%; TbPYK inhibitor: 1%; Cycloheximide cs: -6; LmPK inh: 9%; Shiga toxin inh: -11; FBPA Giardia inh: 7%

Results for COC(=O)C1=C(C)N(Cc2ccccc2)C2=C(C(=O)c3ccccc3)C(c3ccccc3)[C@@](O)(C(=O)OC)C(=O)N2C1c1ccccc1 (stereo not given in full) ?
FBPA Giardia inh: 2%[12.9 µM]

What do the screens show for `O=C(Nc1cccc(NC(=O)c2cccc(F)c2)n1)c1cccc(F)c1`?
RE007 growth inh: inconclusive; TbPYK inhibitor: 2%; Cycloheximide cs: 23*; LmPK inh: -6%; Shiga toxin inh: 70*; FBPA Giardia inh: -11%

Results for Clc1ccccc1OCCCOc1cccc2cccnc12 ?
RE007 growth inh: -23%; TbPYK inhibitor: -2%; Cycloheximide cs: 37*; LmPK inh: 4%; FBPA Giardia inh: -2%

What do the screens show for `Cc1cc(O)cc(O)c1/C=N/NC(=O)c1ccc2c(c1)OCCO2`?
RE007 growth inh: -4%; TbPYK inhibitor: 5%

How did Cc1c(Cl)c(-c2n[nH]c(=S)n2-c2ccc(F)cc2)nn1C do in these assays?
RE007 growth inh: 1%; TbPYK inhibitor: 4µM*; Cycloheximide cs: 13; LmPK inh: inconclusive; Shiga toxin inh: 33; FBPA Giardia inh: 0%

How did N#Cc1cnn2cc(-c3ncc(C(F)(F)F)cc3Cl)cnc12 do in these assays?
RE007 growth inh: 6%; TbPYK inhibitor: -6%; Cycloheximide cs: 29*; LmPK inh: -3%; Shiga toxin inh: 24; FBPA Giardia inh: -1%

How did CN(C)c1ccc(N/C=C/C(=O)c2ccccc2)cc1 do in these assays?
RE007 growth inh: -14%; TbPYK inhibitor: inconclusive; Cycloheximide cs: 28*; LmPK inh: 5.6µM*; Shiga toxin inh: 78*; FBPA Giardia inh: inconclusive

Results for Cc1ccc2nc(C(O)C(O)c3nc4ccc(C)cc4[nH]3)[nH]c2c1 (stereo not given) ?
RE007 growth inh: -1%; TbPYK inhibitor: -1%; Cycloheximide cs: 46*; LmPK inh: 7%; Shiga toxin inh: 122*; FBPA Giardia inh: inconclusive

How did CC(NC(=O)C1CCN(C(=O)Nc2ccccc2)CC1)c1ccc(Cl)cc1 (stereo not given) do in these assays?
RE007 growth inh: -1%; TbPYK inhibitor: -3%

Results for COc1ccc(CNc2nc(-c3ccccc3)nn2S(=O)(=O)c2ccccc2)cc1 ?
TbPYK inhibitor: 1%

What do the screens show for `Cc1ccc(C2C(C#N)=C(N)Oc3n[nH]c(C)c32)cc1` (stereo not given)?
RE007 growth inh: -18%; TbPYK inhibitor: 6%; Cycloheximide cs: -4; LmPK inh: 2%; Shiga toxin inh: -8; FBPA Giardia inh: -1%

Results for CCCCNC(=O)C(CC)Sc1nc2ccccc2c(=O)n1Cc1ccco1 (stereo not given) ?
TbPYK inhibitor: -9%

Results for COc1ccccc1NCC(=O)N/N=C/C=C/c1ccccc1 ?
RE007 growth inh: 10%; TbPYK inhibitor: 3%; Cycloheximide cs: 17; LmPK inh: -2%; Shiga toxin inh: 18; FBPA Giardia inh: -24%

How did COc1ccc(C2=NC3(CCCCCC3)N(CC(=O)Nc3cccc(Cl)c3)C2=O)cc1 do in these assays?
TbPYK inhibitor: 4%

What do the screens show for `O=C(N/N=C/c1nn(-c2ccccc2)cc1-c1ccccc1)c1ccncc1`?
RE007 growth inh: 10%; TbPYK inhibitor: 1%; Cycloheximide cs: 22; LmPK inh: -1%; Shiga toxin inh: 29; FBPA Giardia inh: 0%

Results for Cn1c(=O)n(C)c2cc(/C=N/N=C3/NC(=O)C(CC(=O)O)S3)ccc21 (stereo not given) ?
RE007 growth inh: -5%; TbPYK inhibitor: -7%; Cycloheximide cs: 4; LmPK inh: 0%; Shiga toxin inh: -5; FBPA Giardia inh: -26%

How did O=C(Cc1ccccc1)N/N=C/c1ccc2c(c1)OCO2 do in these assays?
RE007 growth inh: -12%; TbPYK inhibitor: -16%; Cycloheximide cs: 34*; LmPK inh: 2%; Shiga toxin inh: 72*; FBPA Giardia inh: 8%
